In PubChem BioAssay (NCI) one finds growth data, which are given here for 14 compounds.

SMILES strings stand for the structures. The panel holds about 83,000 compounds, 20% with a hit somewhere; the sample as a whole holds those more often.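 Interpretation: 100, growth as untreated; towards 0, rising growth inhibition; 0, no net growth; 0 to -100, cell death. Compounds scoring below 10 were considered active.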 Unmarked numbers belong to inactive results. The source made the active and inactive calls.

Test systems include NCI-H23 lung; NCI-H226 lung; NCI-H322M lung; HOP-62 NSCLC; NCI-H460 lung; HOP-92 NSCLC; NCI-H522 lung; A549/ATCC NSCLC; 786-0 renal.
Holding throughout (assay): NCI-60 one-dose screen, 48 h (100 = growth as untreated, 0 = no growth, -100 = all killed)
Details in all cases: 10 µM unless noted

As to `Cc1ccc(NSc2ccccc2[N+](=O)[O-])cc1`, the growth was 44.6% in the assay with NCI-H23 lung; 65.5% in the assay on NCI-H226 lung; 38.6% in the assay with NCI-H322M lung; 24.8% with HOP-62 NSCLC; 14.7% in the assay with NCI-H460 lung; 37.7% in the assay on HOP-92 NSCLC. The results for the growth in the assay on NCI-H522 lung, in the assay with A549/ATCC NSCLC and in the assay on 786-0 renal were 12.7%, 20.5% and 40.2%, respectively.
For the compound `CS(=O)(=O)c1ccc(-c2nc3cc(Cl)ccc3n2CC(=O)NO)cc1`, the growth in the assay on NCI-H23 lung is 94.7%; in the assay on NCI-H226 lung, 88.7%; in the assay on NCI-H322M lung it was 98.6%; with HOP-62 NSCLC it was 97.1%; in the assay with NCI-H460 lung, 101%; in the assay with HOP-92 NSCLC it was 98%. Further, the results for the growth with NCI-H522 lung, in the assay with A549/ATCC NSCLC and in the assay on 786-0 renal were 86.3%, 94.1% and 99.5%, respectively.
As for `O=C(NCc1cn(Cc2cccc(Oc3ccccc3)c2)nn1)c1cccnc1NCc1ccc(Cl)cc1`, the growth in the assay on NCI-H23 lung was 20.6%; in the assay on NCI-H226 lung it was 12.5%; with NCI-H322M lung, 54.5%; in the assay on HOP-62 NSCLC, 40.7%; in the assay on NCI-H460 lung it was 17.1%; with HOP-92 NSCLC, 22.1%. For the same compound, the growth in the assay on NCI-H522 lung was 20.8%; in the assay on A549/ATCC NSCLC, 22.5%; with 786-0 renal it was 38%.
`COc1cc2ccccc2cc1C(=O)NC(=S)Nc1ccc(-c2nc3ccccc3[nH]2)cc1`: the growth in the assay on NCI-H23 lung is 72.9%; in the assay on NCI-H226 lung it was 102%; with NCI-H322M lung, 90.9%; with HOP-62 NSCLC it was 79.9%; in the assay with NCI-H460 lung, 69.1%; in the assay with HOP-92 NSCLC it was 93.7%. Also, the values for the growth in the assay with NCI-H522 lung, with A549/ATCC NSCLC and in the assay on 786-0 renal were 89.6%, 92.1% and 38%, respectively.
Regarding `COc1cc(CNC(=O)/C=C/C=C/c2ccc3c(c2)OCO3)ccc1OCc1cn(-c2ccc(Cl)c(Cl)c2)nn1`, the growth was -34.1% (active) with NCI-H23 lung; 31.2% with NCI-H226 lung; 21.6% with NCI-H322M lung; -19.8% (active) with HOP-62 NSCLC; -57.5% (active) in the assay with NCI-H460 lung; -14.7% (active) with HOP-92 NSCLC. Also, the figures for the growth in the assay with NCI-H522 lung, in the assay with A549/ATCC NSCLC and in the assay on 786-0 renal were 5.67% (active), 2.23% (active) and -40.6% (active), respectively.
As for `N=C(N)c1ccc(-c2ccc(/C=C/c3ccccc3)s2)cc1`, the growth was 55.2% in the assay with NCI-H23 lung; 84.7% in the assay on NCI-H226 lung; 1% (active) with NCI-H322M lung; 33.3% with HOP-62 NSCLC; -60.1% (active) with NCI-H460 lung; 34.7% in the assay with HOP-92 NSCLC. In addition, the growth is 20% in the assay with NCI-H522 lung, 12.7% in the assay on A549/ATCC NSCLC and -38.3% (active) with 786-0 renal.
Take `C(=C\c1nc2ccccc2[nH]1)/c1nc2ccccc2[nH]1`: the growth in the assay on NCI-H23 lung was 96.5%; with NCI-H226 lung, 92.6%; in the assay on NCI-H322M lung it was 98.6%; in the assay on HOP-62 NSCLC it was 110%; in the assay with NCI-H460 lung, 103%; in the assay with HOP-92 NSCLC, 95%. The growth with NCI-H522 lung was 98%; in the assay with A549/ATCC NSCLC, 99.1%; in the assay with 786-0 renal, 113%.
With `CCCCCCCCN(CCCCCCCC)C(=N)c1ccnc2ccccc12`, the growth in the assay with NCI-H23 lung was -66.4% (active); in the assay with NCI-H226 lung it was 56.5%; in the assay with NCI-H322M lung, -64.5% (active); in the assay with HOP-62 NSCLC, -85.7% (active); with NCI-H460 lung, -78% (active); with HOP-92 NSCLC, -21.2% (active). Further, the growth is -74.7% (active) in the assay with NCI-H522 lung, -82.5% (active) with A549/ATCC NSCLC and -100% (active) in the assay with 786-0 renal.
Consider `CCCCCCNc1cc(C)nc2ccc(OC)cc12`, for which the growth was 52.7% with NCI-H23 lung; 61.5% with NCI-H226 lung; 67.2% with NCI-H322M lung; 73.1% in the assay on HOP-62 NSCLC; 61.6% in the assay with NCI-H460 lung; 39.3% in the assay on HOP-92 NSCLC. For the same compound, the growth in the assay with NCI-H522 lung is 63.9%; in the assay with A549/ATCC NSCLC, 64.3%; in the assay with 786-0 renal, 68.9%.
`N=c1ccn2c(n1)OC1C(O)C(CO)OC12` (stereo unspecified): the growth in the assay with NCI-H23 lung was 24.7%; with NCI-H226 lung it was 45.1%; in the assay with NCI-H322M lung it was 63.8%; with HOP-62 NSCLC it was 24.5%; in the assay on NCI-H460 lung it was -9.72% (active); with HOP-92 NSCLC, 49.2%. Besides, the growth in the assay on NCI-H522 lung was 35.9%; with A549/ATCC NSCLC, 16.2%; in the assay with 786-0 renal it was 15%.
Take `O=C1NCC(=O)N(Cc2ccco2)[C@H]1Cc1ccccc1`: the growth is 100% in the assay on NCI-H23 lung; 89% in the assay with NCI-H226 lung; 112% with NCI-H322M lung; 81.6% with HOP-62 NSCLC; 103% in the assay on NCI-H460 lung; 88.7% in the assay on HOP-92 NSCLC. The growth is 88.2% with NCI-H522 lung, 102% in the assay with A549/ATCC NSCLC and 95.1% with 786-0 renal.
Take `C=C(Cl)COC(=O)C(C)(C)O`: the growth is 99.4% with NCI-H23 lung; 113% in the assay with NCI-H226 lung; 90% in the assay on NCI-H322M lung; 105% with HOP-62 NSCLC; 104% in the assay on NCI-H460 lung; 103% with HOP-92 NSCLC. Besides, the growth was 93.8% with NCI-H522 lung, 94% with A549/ATCC NSCLC and 101% in the assay with 786-0 renal.
For `Cc1cc(C(c2ccccc2)c2ccccc2)ccc1NS(=O)(=O)c1ccccc1`, the growth in the assay on NCI-H23 lung was 86.2%; in the assay on NCI-H226 lung, 102%; with NCI-H322M lung it was 119%; in the assay with HOP-62 NSCLC, 110%; in the assay with NCI-H460 lung, 93.2%; with HOP-92 NSCLC it was 95.8%. Besides, the growth with NCI-H522 lung is 83.7%; in the assay on A549/ATCC NSCLC, 87.9%; in the assay with 786-0 renal it was 102%.
Consider `CCN(CCO)CC(=O)c1cc(Cl)cc(Cl)c1Cl`, for which the growth with NCI-H23 lung was 96.6%; in the assay with NCI-H226 lung, 88.6%; in the assay on NCI-H322M lung, 101%; with HOP-62 NSCLC it was 94.8%; in the assay on NCI-H460 lung it was 105%; in the assay on HOP-92 NSCLC, 89.4%. In addition, the results for the growth with NCI-H522 lung, in the assay on A549/ATCC NSCLC and in the assay with 786-0 renal were 67.6%, 96.1% and 98.1%, respectively.
